The record followed here is PubChem BioAssay (NCI).

Compounds without any hit were thinned out: in the full panel of roughly 83,000, 20% have a hit.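 Plates (96-well) were seeded with cells, treated with compound at one concentration, and incubated for 48 hours before percent growth was determined.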 Unmarked numbers belong to inactive results. Activity calls are given as the source filed them. Rule for the calls: active = growth percent below 10; inactive = the rest.

In the experiment the test system is M14 melanoma. Put plainly: NCI-60 one-dose screen, 48 h (100 = growth as untreated, 0 = no growth, -100 = all killed). As to conditions: 10 µM unless noted.
For `CC(=O)O[C@H]1CC[C@@]2(C)C(=CC[C@H]3[C@@H]4C[C@@H](N5CC5)[C@H](C(C)=O)[C@@]4(C)CC[C@@H]32)C1`, the growth is 95.6%.
For the molecule `CC(=O)O[C@H]1C(=O)[C@@]2(C)[C@H]([C@H](OC(=O)c3ccccc3)[C@]3(O)C[C@H](OC(=O)[C@H](OC(=O)OC[C@H]4COC(C)(C)O4)[C@@H](NC(=O)c4ccccc4)c4ccccc4)C(C)=C1C3(C)C)[C@]1(OC(C)=O)CO[C@@H]1C[C@@H]2O`, the growth was -19% (active).
In the case of `COC(=O)N[C@H]1CCc2c(Br)c(OC)c(OC)c(OC)c2-c2ccc(SC)c(=O)cc21` it was 2.58% (active); in that of `CC[C@H](C)[C@H](NC(=O)c1ccccn1)C(=O)N(C)[C@H](C[C@@H](OC(C)=O)c1nc(C(=O)N[C@@H](Cc2ccccc2)C[C@H](C)C(=O)OC)cs1)C(C)C`, 4.96% (active); in that of `Cc1cc(N(CCCl)CCCl)ccc1C=Nc1ccc(-c2csc(Cc3ccccc3)n2)cc1`, 79.8%.
In the case of `COC(=O)[C@]12CCC(C)(C)C[C@H]1[C@H]1C(=O)C[C@@H]3[C@@]4(C)C[C@@]5(CC(C)(C)[C@@H]4CC[C@@]3(C)[C@]1(C)CC2)OO[C@@](C)(C(F)(F)F)O5` it was 99.2%.
Turning to `CN1CCC(c2c[nH]c3ccccc23)C1` (centres undefined), the growth is 93%.
For `CCC[CH2][Sn]([CH2]CCC)([CH2]CCC)[O]c1ccc(Cl)cc1Cl` the value was -83.9% (active).
For `COC(=O)[C@H](C[C@H](Cc1ccccc1)NC(=O)c1csc([C@@H](C[C@H](C(C)C)N(C)C(=O)[C@@H](NC(=O)[C@H]2CCCCN2C)C(C)C)OC(C)=O)n1)NC(=O)OCc1ccccc1` the value was -48.4% [8.5 µM] (active).
